Data taken from article PMC4552634, “A New Set of Chemical Starting Points with Plasmodium falciparum Transmission-Blocking Potential for Antimalarial Drug Discovery” (PLoS ONE, 2015).
Hit rate of the full screen: of about 13,000 compounds, about 3,200 (25%) showed an effect of 50% or more. The list shows a part of the results.

These compounds were tested on P. falciparum stage V gametocytes. Details: 48 h, 5 µM; inhibitor.
Parameters: BacTiter-Glo ATP luminescence viability of purified stage V gametocytes in 384-well plates, per cent inhibition versus DMSO
For `O=C(CSc1nc2ccc([N+](=O)[O-])cc2s1)Nc1ccccc1-c1ccccc1` [TCMDC-124341], the “% Inhibition” value was 43.04%.
With `C=CCOc1ccc2ccccc2c1CNCCCCCCNCc1c(OCC=C)ccc2ccccc12` [TCMDC-137340] the “% Inhibition” value was 119.9%.
`O=C(Nc1cccc(-c2ccc(-c3nc4ccc(F)cc4[nH]3)cc2)c1)Nc1ccc(F)c(F)c1F` [TCMDC-133231] was tested, and the “% Inhibition” value was -4.749%.
`COc1cc(Nc2nccc(NCC(O)c3ccc(C(F)(F)F)cc3)n2)cc(OC)c1OC` (stereo not drawn) [TCMDC-136589] was tested, and the “% Inhibition” value was -6.814%.
For `Cc1cc(C(=O)NC2CCN(Cc3ccccc3)CC2)ccc1-c1nc2ccc(C(F)(F)F)cc2[nH]1` [TCMDC-140120], the “% Inhibition” value was -4.747%.
In the case of `Cc1[nH]c(C)c(-c2ccc(C(=O)c3ccc(Cl)cc3)cc2)c(=O)c1Cl` [TCMDC-137413], the “% Inhibition” value is reported as 70.39%.
For `c1ccc(Oc2ccc(Nc3ccnc4cc(-c5ccc(CN6CCCCC6)o5)ccc34)cc2)nc1` [TCMDC-138422], the “% Inhibition” value was -0.3034%.
For `CCN(CCCN1CCCCC1)c1cc(C)nc(Nc2ccc(C(F)(F)F)cc2)n1` [TCMDC-132435], the “% Inhibition” value was 28.95%.
For `Clc1ccccc1CCNCC1CCN(CC2CCCCC2)CC1` [TCMDC-141344], the “% Inhibition” value was 100.3%.
With `O=c1cc(NCCCNCc2cc(Cl)c(Cl)cc2Cl)[nH]c2ccccc12` [TCMDC-139631] the “% Inhibition” value was -58.3%.
With `CCc1cc(-c2onc(C(F)(F)F)c2-c2ccccc2)c(O)cc1OC` [TCMDC-124464] the “% Inhibition” value was 25.65%.
In the case of `O=C(Nc1cccc(-c2ccc(-c3nc4cc(F)ccc4[nH]3)s2)c1)c1ccncc1` [TCMDC-136968], the “% Inhibition” value is reported as -9.65%.
`CCNc1cc(C(=O)N[C@@H](Cc2ccccc2)[C@H](O)CNCc2cccc(-c3cncnc3)c2)cc(N2CCCC2=O)c1` [TCMDC-141687] was tested, and the “% Inhibition” value was 18.59%.
`O=c1[nH]ccc2nc(N[C@@H]3CCNC3)nc(Nc3ccc4c(c3)S(=O)(=O)CC4)c12` [TCMDC-135044] was tested, and the “% Inhibition” value was 71.11%.
`COc1ccc2c(=O)c(I)c(C)[nH]c2c1` [TCMDC-138141] was tested, and the “% Inhibition” value was 64.56%.
`O=C(Nc1ccc(Cl)cc1)c1ccc(CN2CCCN(Cc3ccc(F)cc3)CC2)cc1` [TCMDC-136408] was tested, and the “% Inhibition” value was 63.43%.
`CS(=O)(=O)Cc1ccc(Nc2nccc(-c3c(-c4cccc(NC(=O)c5c(F)cccc5F)c4)nn4ccccc34)n2)cc1` [TCMDC-135669] was tested, and the “% Inhibition” value was -24.51%.
`CCCNc1ccc2nccc(CCN3CCC(NCc4ccc5c(c4)NC(=O)CS5)CC3)c2n1` [TCMDC-141619] was tested, and the “% Inhibition” value was -14.28%.
`CCN(CC)CCOc1c(Cl)cc(Cl)cc1CNCCCNc1cc(=O)c2ccccc2[nH]1` [TCMDC-139684] was tested, and the “% Inhibition” value was 26.89%.
`O=C(O)C(F)(F)F.O=C(O)CCc1ccc(-c2c[nH]c3ncc(-c4ccc5ncccc5c4)cc23)cc1` [TCMDC-136336] was tested, and the “% Inhibition” value was 14.57%.
For `Cn1ccnc1CNC(=O)c1ccc(-c2cccc(-c3nc4cc(F)ccc4[nH]3)c2)cc1` [TCMDC-132354], the “% Inhibition” value was -5.334%.
For `CC(C)c1cc(N)c2cc(NC(=O)COCC(=O)Nc3ccc4nc(C(C)C)cc(N)c4c3)ccc2n1` [TCMDC-140151], the “% Inhibition” value was 20.51%.
With `O=C(Nc1ccc(-c2nc3ccccc3[nH]2)cc1)c1cncc(Br)c1` [TCMDC-123692] the “% Inhibition” value was 2.548%.
In the case of `CN(C)c1ccc(CN2CCC(NC(=O)c3ccc(-c4ccccc4Cl)s3)CC2)cc1` [TCMDC-134328], the “% Inhibition” value is reported as -0.5721%.
`COc1ccc(CCNC(C)Cc2ccc(C(=O)Nc3ccc(CC(C)NCCc4cccc(Cl)c4)cc3)cc2)cc1` (stereo not drawn) [TCMDC-139750] was tested, and the “% Inhibition” value was 113.2%.
In the case of `N=c1n(Cc2ccccc2)c2ccccc2n1CC(O)c1ccc(Cl)c(Cl)c1` (stereo not drawn) [TCMDC-124061], the “% Inhibition” value is reported as 50.12%.
`ON=C1CCc2cc(-c3nc(-c4ccc(OCCN5CCCCC5)cc4)[nH]c3-c3ccncc3)ccc21` [TCMDC-141174] was tested, and the “% Inhibition” value was 1.604%.
`O=C(NC1CCN(CC2(c3ccc(Cl)cc3)CCC2)CC1)c1ccn[nH]1` [TCMDC-124830] was tested, and the “% Inhibition” value was 58.08%.
`O=C(O)C(F)(F)F.c1ccc(-n2ncc(CNCc3ccc(-c4cccc(-c5nc6ccccc6[nH]5)c4)cc3)n2)cc1` [TCMDC-132564] was tested, and the “% Inhibition” value was -40.42%.
`CCCCc1ccc(Cc2cnc3nc(N)nc(N)c3c2C)cc1` [TCMDC-138045] was tested, and the “% Inhibition” value was -16.41%.
For `N=C(N)NN=CC(=O)Nc1ccc(Br)cc1` [TCMDC-137562], the “% Inhibition” value was -7.978%.
`CCCCCCN1CCN(Cc2cccc(NC(=O)c3ccc(Cl)c(Cl)c3)c2)CC1` [TCMDC-134617] was tested, and the “% Inhibition” value was -46.23%.
In the case of `N#Cc1cc([N+](=O)[O-])ccc1-n1nc(C(N)=O)n(Cc2cccc(F)c2)c1=S` [TCMDC-134721], the “% Inhibition” value is reported as 80.05%.
`Cc1ccc(NC(=O)c2cc([N+](=O)[O-])ccc2NCc2cccnc2)cc1Cl` [TCMDC-124571] was tested, and the “% Inhibition” value was 7.674%.
`O=C(C=Cc1ccc(Cl)c(Cl)c1)NCCCCCN1CCC(c2[nH]nc3ccccc23)CC1` [TCMDC-139402] was tested, and the “% Inhibition” value was -6.391%.
For `Cc1nc2ccc(/C=C/C(=O)NC3CCC(CCN4CCc5ccc(C#N)cc5CC4)CC3)cc2[nH]1` (stereo not drawn) [TCMDC-139675], the “% Inhibition” value was -3.608%.
With `COc1ccc2nccc([C@@H](O)CN3CCC(NCc4cnc5snnc5c4)C(F)C3)c2c1` (stereo partly drawn) [TCMDC-141752] the “% Inhibition” value was 25.48%.
In the case of `COc1ccc2ncc(F)c(CCN3CCC[C@H](CNCc4ccc5c(n4)NC(=O)CS5)C3)c2n1` [TCMDC-136318], the “% Inhibition” value is reported as 98.5%.
In the case of `CCOc1ccccc1CNc1nccc(NCc2ccc(Cl)cc2Cl)n1` [TCMDC-135115], the “% Inhibition” value is reported as 39.1%.
With `CC(C)c1ccc(NC(=O)c2ccc(C(=O)NC3CCN(CC4CCCCC4)C3)cc2)cc1` (stereo not drawn) [TCMDC-136743] the “% Inhibition” value was -27.55%.
`CCN(CCCN1CCCCC1)c1cc(C)nc(Nc2ccc(C)cc2C)n1` [TCMDC-132445] was tested, and the “% Inhibition” value was 14.07%.
In the case of `COc1ccc2c(=O)c(Br)c(C)[nH]c2c1` [TCMDC-137426], the “% Inhibition” value is reported as 72.62%.
For `Cc1nc(N)nc(N)c1OCCCCOc1ccccc1` [TCMDC-131353], the “% Inhibition” value was -22.41%.
For `COc1ccccc1N1CCN(CCCCNC(=O)c2ccc(NC(=O)c3ccc4ccccc4c3)cc2)CC1` [TCMDC-138109], the “% Inhibition” value was -15.04%.
`Cc1c(NCCCNCc2cc(Cl)cc(Cl)c2Cl)[nH]c2ccccc2c1=O` [TCMDC-139498] was tested, and the “% Inhibition” value was -59.03%.
